Assay results taken from PubChem BioAssay AID1159580 (chemical genetic matrix, 2015).
Where “and” joins values, the source holds several entries; their conditions need not be identical. Equal entries are not always repeated. Screen size: about 5,500 compounds; about 2,000 (36%) were called active. Inconclusive results (about 18%) are left out. Cut-off read from the data, not from the text of the source: active = normalized growth mostly below about 0.91 (no sharp cut-off); inconclusive = no clear call, values can overlap the other calls; inactive = mostly above about 0.92. The list shows a part of the results.

Assay: chemical genetic growth profiling, strain panel (AID 1159580);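 note: tested at 20 µM; growth read once vehicle control cultures reached saturation at 30 °C; 1 = growth at the plate median or of vehicle wells; lower values mean less growth of the strain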
Conditions: S. cerevisiae deletion strains, growth OD

Measured: normalized growth

OC(c1cc(C(F)(F)F)nc2c(C(F)(F)F)cccc12)C1CCCCN1 (stereo not drawn)
inactive: locus YAL021C, strain ccr4, active compounds read low 0.995 | locus YAL026C, strain drs2, active compounds read low 0.972 | locus YAL030W, strain snc1, active compounds read low 1.02 | locus YBL061C, strain skt5, active compounds read low 1.01 | locus YBR009C, strain hhf1, active compounds read low 1.01 | locus YBR021W, strain FUR4, active compounds read low 0.965 | locus YBR023C, strain chs3, active compounds read low 1 | locus YBR171W, strain sec66, active compounds read low 1.02 | locus YBR229C, strain ROT2, active compounds read low 0.988 | locus YBR231C, strain swc5, active compounds read low 1.01 | locus YBR279W, strain paf1, active compounds read low 1.02 | locus YCL011C, strain gbp2, active compounds read low 1.01 | locus YCL016C, strain dcc1, active compounds read low 1 | locus YCL029C, strain bik1, active compounds read low 0.999 | locus YCL069W, strain vba3, active compounds read low 0.999 | locus YCR088W, strain abp1, active compounds read low 1.01 | locus YDL005C, strain med2, active compounds read low 1.01 | locus YDL035C, strain GPR1, active compounds read low 0.968 | locus YDL040C, strain nat1, active compounds read low 1.02 | locus YDL074C, strain BRE1, active compounds read low 0.945 | locus YDL101C, strain DUN1, active compounds read low 0.993 | locus YDL134C, strain PPH21, active compounds read low 0.966 | locus YDL185W, strain tfp1, active compounds read low 0.979 | locus YDL192W, strain arf1, active compounds read low 0.997 | locus YDR001C, strain nth1, active compounds read low 1.01 | locus YDR069C, strain doa4, active compounds read low 1.01 | locus YDR101C, strain arx1, active compounds read low 0.993 | locus YDR137W, strain rgp1, active compounds read low 1.12 | locus YDR150W, strain NUM1, active compounds read low 0.995 | locus YDR159W, strain sac3, active compounds read low 0.999 | locus YDR162C, strain NBP2, active compounds read low 0.969 | locus YDR195W, strain ref2 1.02 | locus YDR297W, strain sur2, active compounds read low 1.01 | locus YDR318W, strain mcm21, active compounds read low 0.988 | locus YDR334W, strain swr1, active compounds read low 1.01 | locus YDR335W, strain msn5, active compounds read low 1.01 | locus YDR388W, active compounds read low 0.995 | locus YDR392W, strain spt3, active compounds read low 0.997 | locus YDR502C, strain sam2, active compounds read low 0.987 | locus YEL003W, strain gim4, active compounds read low 1.02 | locus YEL037C, strain rad23, active compounds read low 1.02 | locus YEL061C, strain CIN8 (second series), active compounds read low 1 | locus YEL061C, strain CIN8, active compounds read low 0.994 | locus YER015W, strain faa2, active compounds read low 1.01 | locus YER016W, strain bim1, active compounds read low 1.01 | locus YER110C, active compounds read low 0.996 | locus YER111C, strain swi4, active compounds read low 1.01 | locus YER155C, strain BEM2 (second series), active compounds read low 1.02 | locus YER155C, strain BEM2, active compounds read low 0.997 | locus YER167W, strain BCK2, active compounds read low 0.971 | locus YFR010W, strain ubp6, active compounds read low 1 | locus YGL078C, strain dbp3, active compounds read low 0.985 | locus YGL086W, strain mad1, active compounds read low 0.988 | locus YGL167C, strain pmr1, active compounds read low 1.02 | locus YGL173C, strain kem1, active compounds read low 1.02 | locus YGL227W, strain vid30, active compounds read low 1 | locus YGL240W, strain doc1, active compounds read low 1.03 | locus YGL248W, strain PDE1, active compounds read low 0.997 | locus YGL253W, strain hxk2, active compounds read low 1 | locus YGR078C, strain PAC10, active compounds read low 0.98 | locus YGR135W, strain pre9, active compounds read low 0.973 | locus YGR229C, strain SMI1, active compounds read low 0.95 | locus YGR252W, strain gcn5, active compounds read low 0.922 | locus YHR013C, strain ard1, active compounds read low 1 | locus YHR027C, strain rpn1, active compounds read low 1.02 | locus YHR030C, strain SLT2, active compounds read low 0.994 and 0.969 | locus YHR079C, strain IRE1 (second series), active compounds read low 0.985 | locus YHR079C, strain IRE1, active compounds read low 0.984 | locus YHR094C, strain hxt1, active compounds read low 0.988 | locus YHR129C, strain ARP1, active compounds read low 0.99 | locus YHR142W, strain chs7, active compounds read low 0.984 | locus YHR200W, strain rpn10, active compounds read low 0.996 | locus YIL066C, strain RNR3, active compounds read low 0.973 | locus YIL073C, strain SPO22, active compounds read low 0.979 | locus YIL125W, strain kgd1, active compounds read low 0.995 | locus YIR030C, strain dcg1, active compounds read low 0.99 | locus YJL092W, strain hpr5, active compounds read low 1.01 | locus YJL095W, strain BCK1 (second series), active compounds read low 1 | locus YJL095W, strain BCK1, active compounds read low 0.969 and 0.948 | locus YJL115W, strain asf1, active compounds read low 1.01 | locus YJL129C, strain trk1, active compounds read low 1.02 | locus YJL134W, strain LCB3, active compounds read low 0.993 | locus YJL154C, strain vps35, active compounds read low 1.01 | locus YJL164C, strain tpk1, active compounds read low 0.986 | locus YJL166W, strain qcr8, active compounds read low 1.02 | locus YJL168C, strain set2, active compounds read low 0.99 | locus YJL187C, strain SWE1 (second series), active compounds read low 0.991 | locus YJR043C, strain POL32, active compounds read low 0.979
